This is a sample that favours compounds with a hit; in the whole collection about 19% have one here.
HT1080 IDH1KD tx: toxicity to HT-1080 IDH1 knockdown cells (counter line); Potency, µM (top dose mostly 46.1 µM), for the others: at the top dose activity, negative = toxicity, most hits filed as cytotoxic; AID 686971; hit rate 2% among 360,000; HT-1080 IDH1 knockdown viability, ATP luminescence, 48 h;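 also: potency is read from the fitted curve at half-maximal effect; 0% = DMSO wells and -100% = cell-free medium wells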
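In this qHTS, HT-1080 cells depleted of IDH1 are exposed for 48 h at 37 °C to compound titrations. Toxicity is scored from CellTiter-Glo luminescence, with DMSO as full viability and medium alone as none.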
DT40 TDP1 CPT: growth inhibition of DT40 Tdp1-/-;hTDP1 cells with camptothecin (screen for TDP1 inhibitors) | chicken DT40 Tdp1-/-;hTDP1 cells + 20 nM CPT, ATP luminescence, 48 h | Potency, µM (series often up to 46.2 µM), without a hit: top-dose activity change, negative = growth inhibition, actives largely listed as inhibitors | hit rate 12% among 420,000; also: potency is read from the fitted curve at half-maximal effect; nearly all actives have a fitted effect of over 55% in size
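Cell growth measured by CellTiter-Glo luminescence after a minimum 48 h, 37 C compound exposure with 20 nM CPT in Tdp1-knockout DT40 cells stably expressing hTDP1, seeded 400/well; qHTS titration format.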
HT1080-NT tox: kills 2HG-producing HT-1080-NT fibrosarcoma cells; Potency, µM (doses to about 46.1 µM), for inactives: at the top dose activity, negative = less viability, actives largely listed as cytotoxic; hit rate 1.6% among 360,000; HT-1080-NT fibrosarcoma viability, CellTiter-Glo ATP luminescence, 48 h;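 also: NT is the 2HG producing partner of a matched IDH1 knockdown line; potency is read from the fitted curve at half-maximal effect; 0% = DMSO-treated cells and -100% = media-only wells without cells; nearly all actives have a fitted effect of over 55% in size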
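Luminescent CellTiter-Glo readout after 48 hours of compound exposure at 37 degrees C defined viability of HT-1080-NT cells. Activity was normalized to DMSO wells and cell-free media wells; concentration-response curves were fitted and assigned curve classes.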
IL-1B inflam inh: inhibitors of inflammasome signaling (IL-1 beta secretion); THP-1 LPS/ATP IL-1B secretion, AlphaLISA, 16 h; active compounds read low; activity change, % at 57.5 µM; hit rate 4.7% among 360,000; in the data active = activity change below about -50%; inconclusive = mostly about -30% to -49%
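Secreted IL-1B measured by AlphaLISA bead assay after 16 h compound exposure of THP-1 cells; compounds (final up to 57.5 uM) added 1 h before LPS (250 ng/mL) and ATP (1.25 mM) stimulation; lower signal means less secretion.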
DT40 TDP1 no CPT: qHTS for Inhibitors of human tyrosyl-DNA phosphodiesterase 1 (TDP1): qHTS in cells in absence of CPT. DT40 Tdp1-/- hTDP1 cells, no CPT, ATP luminescence, 48 h. hit rate 15% among 420,000. Potency, µM (doses to about 46.2 µM), without a hit: top-dose activity change, negative = growth inhibition, actives largely listed as inhibitors; also: potency is read from the fitted curve at half-maximal effect; nearly all actives have a fitted effect of over 55% in size
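A cellular qHTS used chicken DT40 cells lacking endogenous Tdp1 but carrying stably transfected human TDP1. Compounds were applied without camptothecin, and cell growth kinetics were judged by ATP-dependent luminescence after ≥48 hr.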
* hit, by the source's call; ? = inconclusive; . = no result shown; ! = not active in a repeat. Unless noted, calls follow the shape of the dose curve; as a rule, active = well fitted curve in the direction sought with a large enough effect; inconclusive = small, poorly fitted or top-dose-only effect, or another doubt; inactive = no such curve, though single readings can be large; an effect the other way counts as inactive or inconclusive. Unless noted, % is scaled to controls: 0 for no effect and ±100 for the full control effect.

SMILES	HT1080 IDH1KD tx	DT40 TDP1 CPT	HT1080-NT tox	IL-1B inflam inh	DT40 TDP1 no CPT
Cc1ccnc(NC(=O)CCC(=O)N(CC(=O)NC(C)(C)C)c2ccc3c(c2)OCO3)c1	11%	6%	5%	-8	-8%
CN(C)c1ccc(/C=C2\C=Cc3ccccc32)cc1	.	-26%	.	.	?
CC(C)(CNC(=O)c1ccc(Br)o1)CNC(=O)c1ccc(Br)o1	-1%	?	16%	33	-18%
CCN(CC)C(=O)C1CCN(c2ncnc3c2cnn3-c2ccc(C)cc2C)CC1	-2%	?	-11%	-13	21µM*
CCn1ccnc1C(O)c1cccc(OC)c1OC (configuration not stated)	4%	10%	0%	3	4%
Cc1ccc(Cl)cc1N1CCN(CC(=O)Nc2ccc(CN3CCCCC3)cc2)CC1	23µM*	?	21µM*	-18	?
CC(=S)/C=C1\Sc2ccccc2N1C	?	15µM*	?	-61*	23µM*
O=C(Cc1nc2ccccc2[nH]c1=O)c1ccccc1	-4%	-6%	-4%	-72*	-18%
O=C(NCc1cccnc1)C1CCN(C(=O)c2ccc(Cl)cc2Cl)CC1	1%	-15%	1%	1	-12%
Cc1ccc(-n2nc3c(=O)n(CC(=O)NC4CCCCCC4)nc(C)c3c2C)cc1	17%	?	2%	-5	-1%
COc1ccc(NC(=O)COc2cccc3c2OC(C)(C)C3)cc1OC	0%	21µM*	-11%	0	13µM*
COc1ccc(NCc2nc3ccccc3n2C)cc1	-13%	-11%	-19%	2	-18%
CN(CC(=O)Nc1ccc(Cl)cc1F)C1=NS(=O)(=O)c2ccccc21	-5%	9%	7%	23	-19%
CC(=O)Nc1ccc2cnn(C(C)=O)c2c1	3%	-12%	0%	10	-28%
CCc1ccccc1NC(=O)c1cc(S(=O)(=O)N2CCCC2)cn1C	.	?	.	.	-10%
C[C@@H]1CN(C(=O)c2nc3ccc(Cl)cn3c2CN(C)CCc2cnn(C)c2)C[C@H](C)O1	17%	1%	1%	13	1%
Cc1ccc(S(=O)(=O)NCC2NCCc3ccccc32)cc1 (configuration not stated)	8%	-9%	13%	-1	23µM*
CC[C@H](NC(=O)CC[C@H]1O[C@@H](n2cnc3c(NC(=O)c4ccccc4)ncnc32)[C@H](O)[C@@H]1O)c1ccccc1	7%	-29%	29%	0	-1%
COc1ccc(OC)c(CNC(=O)c2cnc3c(C)cccn3c2=O)c1	.	4%	.	.	4%
CSc1nnc(NC(=O)c2ccc(S(=O)(=O)N3CCOCC3)cc2)s1	18%	-2%	13%	0	15%
CCOC(=O)c1c(C)[nH]c(C(=O)OCC(=O)NC2CCS(=O)(=O)C2)c1C (configuration not stated)	-2%	-7%	-16%	-4	?
COc1ccc(N/N=C/c2c(C(=O)O)ccc3ccccc23)cc1	?	2.6µM*	?	173	3.3µM*
CCCCN(c1ccccc1)S(=O)(=O)c1cccc2cccnc12	0%	?	9%	33	15µM*
Cc1ccsc1C(C(=O)NC(C)(C)C)N(C(=O)c1csnn1)c1ccccc1 (configuration not stated)	8%	-4%	5%	8	-29%
O=C(NCC1CCCO1)c1cccc(S(=O)(=O)N(Cc2ccccc2)c2ccccc2)c1 (configuration not stated)	-8%	-1%	-3%	3	?
O=C(c1cc(Br)ccc1O)N1CCN(S(=O)(=O)Cc2ccccc2)CC1	-3%	?	-26%	0	12µM*
CC(C)Oc1ccc2c(c1)OC(c1ccccc1)(C(F)(F)F)NC2=O (configuration not stated)	-1%	?	4%	37	26µM*
O=C(O)C1C2CC(C(Br)C2Br)C1C(=O)O (configuration not stated)	2%	8%	0%	9	4%
O=C(CN(Cc1ccc(F)cc1)C(=O)CCC(=O)Nc1ccccn1)NCCc1ccccc1	3%	-16%	23%	23	-21%
COc1ccc(-c2ccc(C(=O)Nc3cccc(N(C)C)c3)c3occc23)c(C)c1	-12%	?	-1%	0	?

Compound activity deposited in PubChem BioAssay by National Center for Advancing Translational Sciences (NCATS).
